ALR H2O2 inh = human ALR oxidase inhibition via reduced H2O2; P55789; purified ALR, DTT oxidation, H2O2 HRP-luminol luminescence; inhibition, % (test concentration not listed); 290,000 tested, 3.8% active; AID 485317;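 active = mean replicate inhibition above about 79%, with every replicate also reaching it, limit read from the data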
PfM18AAP inh = PfM18AAP enzyme inhibition | recombinant PfM18AAP, H-Glu-NHMec fluorogenic cleavage | inhibition, % at 7.35 µM | 290,000 tested, 1.2% active;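 active = inhibition above the campaign mean inhibition over all tested compounds plus 3 SD, cut at about 28% in these data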;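 note: 0% = plate median of test compound wells and 100% = 2 mM ZnCl2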
A3A deaminase = inhibitors of human APOBEC3A DNA deaminase. P31941. recombinant A3A, FAM/TAMRA ssDNA deamination fluorescence. inhibition, % at 20 µM. 330,000 tested, 0.41% active;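 active = at least 40% inhibition at 20 µM here, with at most 30% in a related deaminase screen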;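 note: plate controls were A3A with DMSO for no effect and wells lacking A3A enzyme for full effect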
Target sequence (P31941 whole entry, looked up): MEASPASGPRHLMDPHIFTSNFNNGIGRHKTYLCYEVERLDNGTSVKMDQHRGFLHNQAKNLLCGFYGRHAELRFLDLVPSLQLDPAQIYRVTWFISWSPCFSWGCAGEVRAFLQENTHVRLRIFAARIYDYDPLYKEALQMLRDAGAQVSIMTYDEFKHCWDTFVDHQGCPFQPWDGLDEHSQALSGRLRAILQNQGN
A3G deaminase = blocks human APOBEC3G single-stranded DNA deamination. Q9HC16. recombinant A3G, ssDNA deamination FAM/TAMRA fluorescence. inhibition, % at 20 µM. 330,000 tested, 0.28% active. AID 493012;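 active = inhibition of at least 40% at 20 µM, with no more than 30% in the related APOBEC3A deaminase screen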;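 note: plate controls were DMSO wells with A3G for no effect and wells lacking A3G enzyme for full effect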
Target sequence (Q9HC16 whole entry, looked up): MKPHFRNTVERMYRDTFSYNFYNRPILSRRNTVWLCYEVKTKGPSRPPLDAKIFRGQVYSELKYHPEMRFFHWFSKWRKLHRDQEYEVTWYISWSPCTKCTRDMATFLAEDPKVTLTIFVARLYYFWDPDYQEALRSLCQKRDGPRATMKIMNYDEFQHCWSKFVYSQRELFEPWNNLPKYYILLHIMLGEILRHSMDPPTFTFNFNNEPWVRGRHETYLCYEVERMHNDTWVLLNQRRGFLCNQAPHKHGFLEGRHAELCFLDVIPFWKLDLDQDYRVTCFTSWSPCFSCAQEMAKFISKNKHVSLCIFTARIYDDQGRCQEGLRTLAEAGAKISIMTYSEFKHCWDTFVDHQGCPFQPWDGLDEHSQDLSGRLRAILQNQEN
CendR NRP1 mod = modulators of CendR peptide binding to human neuropilin-1; O14786; FAM-RPARPAR peptide binding to NRP-1, fluorescence polarization; inhibition, % at 25 µM; 360,000 tested, 0.85% active;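 active = inhibition or corrected inhibition above about 18%, plus a signal ratio from 0.5 to 1.5, limit read from the data, passing the limit was not always enough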
CR mimetic SO = yeast age-related superoxide inhibition as caloric restriction mimetic. S. cerevisiae aged cells, superoxide DHE fluorescence; hits give low values. superoxide response (% of plate mean), % at 10 µM. 330,000 tested, 0.18% active;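 active = superoxide response under a set limit, about three screen SD below normal, cut at about 65% in these data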;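 note: yeast aged for seven days with compound at 30 °C before DHE staining; 100% = average MFI of all compound-treated wells on the plate with controls excluded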
Starred values were filed as active, the others as inactive; · = not tested or not shown. Hits are enriched below; roughly 5.2% of the tested compounds scored in any of these assays.

SMILES	ALR H2O2 inh	PfM18AAP inh	A3A deaminase	A3G deaminase	CendR NRP1 mod	CR mimetic SO
COC(=O)N1[C@H](Cc2ccccc2)C=C[C@]1(C)C(=O)O	0	2	1	-6	-5	113
Cc1cccc(NC(=O)CC2SC(=O)N(c3ccccc3)C2=O)c1 (stereo not drawn)	98*	5	-2	1	5	113
Cc1cc(=O)[nH]c(SCC(=O)Nc2nnc(CC(C)C)s2)n1	-12	-1	3	1	0	86
COc1ccc(S(=O)(=O)C(C#N)c2nc3ccccc3nc2N2CCCC(C)C2)cc1 (stereo not drawn)	-23	3	-6	-1	-22	92
CCOc1cc(/C=N/NC(=O)C(=O)NC2CC2)cc(Br)c1O	3	11	4	-1	-2	85
COc1ccccc1-c1nn2c(-c3ccco3)nnc2s1	3	11	8	11	-18	88
CC(C)Cc1nc2sc3c(=O)[nH]cnc3c2c2c1CCC2	6	0	-2	-1	-17	111
C=CCN1C=C/C(=C\C=C(C#N)C#N)c2ccccc21	·	-8	11	8	-83	120
O=C(Nc1ccccc1N1CCCC1)c1ccccc1Cl	99*	10	-6	-5	0	95
CCOc1ccccc1C(=O)NCC(=O)O	10	-1	5	-8	-5	99
O=C(NC1CCCCC1)N1CCN(c2ccc([N+](=O)[O-])cc2)CC1	18	-1	3	-4	1	104
COc1ccc(OCC(=O)Nc2cc(NC(=O)c3ccco3)ccc2OC)cc1	21	7	1	-4	-3	107
Cc1cc(SCC(=O)c2cc(C)n(C)c2C)nc2ccccc12	0	3	-5	-7	42*	106
CCN(CC)S(=O)(=O)c1cc(NC(=O)CSc2nnc(N)s2)ccc1C	39	·	-3	-5	4	107
O=c1[nH][nH]c(-c2ccccc2O)c1C(C[N+](=O)[O-])c1ccc(Br)cc1 (stereo not drawn)	88*	27	0	-1	-9	118
Cc1ccc(Nc2nc(=O)[nH]nc2C)cc1	0	-4	-3	-6	-1	113
O=C(NNc1ccc(Cl)cc1)c1sccc1Cl	·	23	-6	30	0	89
O=C(CSc1ccc2c(c1)OCCO2)Nc1ccccc1	·	·	·	·	-29	·
CC(CN1c2ccccc2Sc2ccccc21)N(C)C (stereo not drawn)	99*	-4	-3	-10	1	90
CCCCS/C(N)=N/N=C/c1cc(C)ccc1O	1	29*	-2	0	4	99
Cc1ccc2nc(-c3cccc(S(=O)(=O)N4CC(C)OC(C)C4)c3)cn2c1 (stereo not drawn)	98*	3	-6	-9	-14	96
CCCCn1nc2cc(C(=O)NCCc3cccs3)ccc2c1OCC	-3	-10	-4	-11	0	93
CCS/C(N)=N/N=C/c1cc(C)ccc1O	-4	31*	-1	-1	11	93
CCOC(=O)c1nnc(-c2ccc(C)cc2)nc1Sc1cccc(Cl)c1	·	-3	0	-6	3	99
Cc1cc(=O)oc2c3c4c(cc12)OCCN4CCC3	97*	6	-3	-3	-29	98
SMILES	ALR H2O2 inh	PfM18AAP inh	A3A deaminase	A3G deaminase	CendR NRP1 mod	CR mimetic SO
COc1cccc(N2CCN(C(=O)c3cccc(NC4=NC5CS(=O)(=O)CC5S4)c3)CC2)c1 (stereo not drawn)	100*	4	-3	-6	0	108
Nc1ccc(-c2c3ccc(=O)cc-3oc3cc(O)ccc23)c(C(=O)O)c1	22	·	-37	-71	143	180
Cc1onc(-c2ccccc2Cl)c1C(=O)N1CCOC12CCN(c1cccc(F)n1)CC2	-6	1	1	-6	18*	107
COc1cc(C)c(C(=O)Oc2cc(C)c(C(=O)O)c(O)c2C)c(OC)c1C	89*	4	-5	-11	-20	104
CN(C)C(CNC(=O)c1cccs1)c1ccco1 (stereo not drawn)	·	·	-5	-8	-2	97
CN(C(=O)COC(=O)CSCc1cccc(Cl)c1)c1c(N)n(Cc2ccccc2)c(=O)[nH]c1=O	-10	·	10	-1	-8	106
COc1ccc(C(=O)NC(=O)Nc2ncccc2C)cc1	-4	-1	-2	-2	31*	98
CCN(CC)S(=O)(=O)c1cccc(C(=O)N/N=C(\C)c2ccc(O)cc2O)c1	86*	7	-18	-41	-83	90
CCCCOc1ccc(C(=O)Nn2cnnc2)cc1	-1	21	5	1	25*	90
Cc1ccccc1C(=O)Nc1ccccc1N1CCCCC1	-12	2	-2	-6	-4	96
COCc1cc(C)nc(OCC(=O)N/N=C/c2ccc(O)cc2)c1C#N	99*	0	3	7	9	82
CCC(C(=O)NC1CCN(C)CC1)c1ccccc1 (stereo not drawn)	-20	0	2	-3	53*	89
COc1ccc(OCC(=O)NNc2c3ccccc3nc3ccccc23)cc1	100*	0	0	-7	0	103
CCCCC(=O)NC(=S)NNC(=O)CCc1ccccc1	51	2	-4	12	1	102
Cc1ccc(NCc2nnc(SCC(=O)N3CCCCC3)n2CC2CCCO2)c(C)c1 (stereo not drawn)	92*	7	-1	-1	-4	106
O=C(CSc1nncc2ccccc12)Nc1ccc(C(=O)O)cc1	100*	-11	-4	-1	-1	95
COCCn1c(C)cc(C(=O)COc2nc3ccccc3nc2C)c1C	0	11	-3	-3	1	89
COc1cc(C)c(C(=O)Oc2cc(C)c(C(=O)O)c(O)c2C)c(O)c1C(=O)O	22	·	2	18	-27	110
COc1ccc(NC(=O)CN(C)CC(=O)Nc2cccc(F)c2)cc1Cl	2	-10	-4	-13	28*	112
O=C(CSc1nnc(-c2ccc(O)cc2)n1Cc1ccco1)c1ccccc1	94*	-9	2	-5	5	92
N/C(=N/O)c1ccccc1N1CCC(Cc2ccccc2)CC1	92*	-10	-3	-2	0	87
CCOCCc1c(O)nc(SCC(=O)N2CCOCC2)[nH]c1=O	85*	-14	-1	-8	4	93

Assay outcomes from PubChem.
